Most compounds without a hit are left out; they make up all but 19% or so of the library.
TDP1 block: TDP1 (human) enzyme inhibition. Q9NUW8. Potency, µM (top dose mostly 130 µM), for the others: top-dose activity change, negative = inhibition, actives largely listed as inhibitors. AID 485290. recombinant TDP1, AlphaScreen DNA substrate cleavage. hit rate 0.28% among 350,000; further: nearly all actives have a fitted effect of over 40% in size
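Tdp1 1 nM final; 15 min RT w/ cpd; substrate 15 nM, 5 min; beads 10 ug/ml, 10 min; AlphaScreen read. Neg ctrl: no enzyme.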
VP16 counter: Gal4-VP16 reporter inhibition counter-screen. AID 2546. hit rate 3.5% among 310,000. Drosophila S2 Gal4-VP16 UAS-luciferase, luminescence, 20 h. Potency, µM (series often up to 53.6 µM), inactives show at the highest dose activity, negative = inhibition, actives largely listed as inhibitors;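 further: Gal4-VP16 expression switched on by copper sulfate through the metallothionein promoter; nearly all actives have a fitted effect of over 50% in size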
RORg inh: ROR gamma (mouse) transcription inhibition; hit rate 5.4% among 310,000; P51450; Drosophila S2 Gal4-RORgamma UAS-luciferase reporter, 20 h; AID 2551; Potency, µM (top dose mostly 53.6 µM), inactives show at the top dose activity change, negative = inhibition, usual class: inhibitors; further: nearly all actives have a fitted effect of over 60% in size
Target sequence (P51450 whole entry, looked up, the tested form may be a part): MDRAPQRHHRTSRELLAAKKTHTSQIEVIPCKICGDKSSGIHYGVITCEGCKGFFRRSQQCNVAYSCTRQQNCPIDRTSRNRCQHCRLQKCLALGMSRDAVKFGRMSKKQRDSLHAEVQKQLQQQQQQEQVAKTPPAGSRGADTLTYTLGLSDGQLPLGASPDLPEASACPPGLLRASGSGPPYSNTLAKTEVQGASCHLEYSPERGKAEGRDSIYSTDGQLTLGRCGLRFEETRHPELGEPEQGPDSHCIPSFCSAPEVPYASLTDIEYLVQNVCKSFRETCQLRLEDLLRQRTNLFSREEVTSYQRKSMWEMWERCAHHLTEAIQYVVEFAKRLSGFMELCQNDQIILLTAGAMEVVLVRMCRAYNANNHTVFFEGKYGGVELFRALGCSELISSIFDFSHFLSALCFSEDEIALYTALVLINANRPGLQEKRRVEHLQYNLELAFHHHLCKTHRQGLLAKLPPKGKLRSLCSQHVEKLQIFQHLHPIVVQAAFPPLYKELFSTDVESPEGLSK
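Drosophila Schneider cells stably carrying a metallothionein-driven Gal4 DBD–ROR gamma fusion and a UAS-Photinus luciferase reporter were exposed to compound for 1 hr, then induced with copper sulfate (700 uM final) for 20 hr at ambient temperature before luminescence reading.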
DT40 TDP1 no CPT: qHTS for Inhibitors of human tyrosyl-DNA phosphodiesterase 1 (TDP1): qHTS in cells in absence of CPT; AID 686978, 2013; Potency, µM (doses to about 46.2 µM), without a hit: at the highest dose activity change, negative = growth inhibition, hits mostly inhibitors; DT40 Tdp1-/- hTDP1 cells, no CPT, ATP luminescence, 48 h; hit rate 15% among 420,000; further: nearly all actives have a fitted effect of over 55% in size
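Cells were dispensed at 400 per well, compounds added by pin tool, plates incubated ≥48 hr at 37 °C, then CellTiter-Glo added for 30 min at room temperature before luminescence reading. Line: DT40 Tdp1-/- complemented with hTDP1; camptothecin omitted.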
TDP1 cell CPT: growth inhibition of DT40 Tdp1-/-;hTDP1 cells with camptothecin (screen for TDP1 inhibitors); chicken DT40 Tdp1-/-;hTDP1 cells + 20 nM CPT, ATP luminescence, 48 h; Potency, µM (series often up to 46.2 µM), without a hit: at the top dose activity change, negative = growth inhibition, actives largely listed as inhibitors; hit rate 12% among 420,000; AID 686979; further: nearly all actives have a fitted effect of over 55% in size
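Chicken DT40 Tdp1-/- cells complemented with human TDP1, 400 cells/well, exposed to compounds plus 20 nM camptothecin for at least 48 h at 37 C; viability read as ATP content by CellTiter-Glo luminescence.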
* marks the source's active call; other numbers are inactive results; [ ] = dose if it differs, or a comment. The call rests on the fitted dose curve; in most records, active means well fitted curve in the direction sought with a large enough effect; inconclusive means small, poorly fitted or top-dose-only effect, or another doubt; inactive means no such curve, though single readings can be large; an effect the other way counts as inactive or inconclusive. On the % scale 0 is the no-effect control and ±100 the full control effect; potency means the concentration at half of the fitted maximal effect.

For COC(=O)c1c(NC(=O)CN2C(=O)NC3(CCc4ccccc4C3)C2=O)sc2c1CCCCC2 (stereo not given) the results were TDP1 block 2.6%, VP16 counter 3.8%, RORg inh 4.8%, DT40 TDP1 no CPT 25.9µM* and TDP1 cell CPT 20.6µM*.
For Cc1cc(C)cc(NC(=O)COC(=O)c2n[nH]c3ccccc23)c1 the results were TDP1 block 6.3%, VP16 counter -11.3%, RORg inh 17.8%, DT40 TDP1 no CPT -11.4% and TDP1 cell CPT -6.6%.
Screening C/C(CCc1ccc2c(c1)OCO2)=N\NC(=O)c1ccccc1Cl returned TDP1 block -1.8%, VP16 counter 11.1%, RORg inh -32.7%, DT40 TDP1 no CPT -10.9% and TDP1 cell CPT -9.4%.
Cn1c(=O)c2c(nc(NCCc3ccccc3)n2Cc2ccc(F)cc2)n(C)c1=O was read as TDP1 block -2.1%, VP16 counter 22.4µM*, RORg inh inconclusive, DT40 TDP1 no CPT 5.17µM* and TDP1 cell CPT 3.66µM*.
For N#Cc1cccc(NC(=O)c2ccc(S(=O)(=O)N3CCOCC3)cc2)c1 the results were TDP1 block 0.3%, DT40 TDP1 no CPT inconclusive and TDP1 cell CPT -13.7%.
Screening COc1ccc(NC(=S)Nc2cccc(Cl)c2Cl)cc1OC returned TDP1 block 0.0%, VP16 counter 0.8%, RORg inh -37.2%, DT40 TDP1 no CPT -14.0% and TDP1 cell CPT -12.4%.
For Cc1ccc(-n2nc3c(=O)n(CCCC(=O)NCc4cccc(Cl)c4)nc(C)c3c2C)cc1 the results were TDP1 block 3.6%, VP16 counter -9.5%, RORg inh 17.3%, DT40 TDP1 no CPT inconclusive and TDP1 cell CPT 23.1µM*.
`Cc1ccc2cccc(OCC(=O)c3cc(C)n(Cc4ccco4)c3C)c2n1` gave TDP1 block 8.9%, VP16 counter -1.0% and RORg inh 42.3%.
Screening COc1ccc(OC)c(CCNC(=O)c2cc3c(-c4ccccc4F)nn(C)c3s2)c1 returned TDP1 block 11.5%, DT40 TDP1 no CPT 8.2µM* and TDP1 cell CPT 11.6µM*.
CCOc1cc(C)c(S(=O)(=O)NC2CCCCC2)cc1C was read as TDP1 block 1.1%, VP16 counter 11.2µM*, RORg inh 3.7%, DT40 TDP1 no CPT inconclusive and TDP1 cell CPT inconclusive.
`O=C(Nc1ccsc1C(=O)O)c1cccc(C(F)(F)F)c1` gave VP16 counter 5.6%, RORg inh -0.8%, DT40 TDP1 no CPT -8.8% and TDP1 cell CPT -9.8%.
`CC(C)(C)OC(=O)N1CCCC(C(=O)CC#N)C1` (stereo not given) gave TDP1 block 4.8%, VP16 counter -1.7%, RORg inh 10.5%, DT40 TDP1 no CPT inconclusive and TDP1 cell CPT -25.2%.
For CCOC(=O)c1c(-c2ccc(OC)cc2)csc1/N=C/C1C(=O)CCCC1=O the results were TDP1 block 2.5%, VP16 counter inconclusive, RORg inh 3.16µM*, DT40 TDP1 no CPT inconclusive and TDP1 cell CPT -21.7%.
Screening CN1OC[C@@H]2CN(C(=S)NCCc3ccccc3)[C@H](c3ccccc3Br)C[C@@H]21 returned DT40 TDP1 no CPT 16.4µM* and TDP1 cell CPT inconclusive.
Screening COc1ccc(CN2CCN(Cc3ccccc3C(F)(F)F)CC2)c(OC)c1 returned VP16 counter -1.3%, RORg inh -4.1%, DT40 TDP1 no CPT 16.4µM* and TDP1 cell CPT inconclusive.
For O=C(Nc1ccccc1F)c1ccc(COc2ccc(Cl)cc2Cl)o1 the results were TDP1 block -2.2%[56.1 µM], VP16 counter 0.5%, RORg inh -11.4%, DT40 TDP1 no CPT -24.8% and TDP1 cell CPT 0.4%.
Screening COc1ccc(S(=O)(=O)N2CCCCCC2)cc1N(C)S(=O)(=O)c1ccc(Cl)cc1 returned TDP1 block 4.0%, VP16 counter -6.5%, RORg inh 4.9%, DT40 TDP1 no CPT 18.4µM* and TDP1 cell CPT 16.4µM*.
Cn1cccc1CNC(=O)Nc1ccc(Cl)cc1 was read as TDP1 block 6.7%, VP16 counter -0.4%, RORg inh 22.7%, DT40 TDP1 no CPT inconclusive and TDP1 cell CPT inconclusive.
COc1ccc(/C=C\c2onc(C)c2S(=O)(=O)N2CCC(C(=O)NCc3ccco3)CC2)cc1 was read as TDP1 block 1.2%, VP16 counter -5.0%, RORg inh 38.7%, DT40 TDP1 no CPT inconclusive and TDP1 cell CPT -3.0%.
CCN1CCN(c2nc3c(c(=O)[nH]c(=O)n3C)n2CCCc2ccccc2)CC1 was read as TDP1 block 0.0%, VP16 counter 7.2%, RORg inh -1.5%, DT40 TDP1 no CPT -13.2% and TDP1 cell CPT -0.5%.
`O=C1/C(=C/c2ccc(O)c(O)c2)SC(=S)N1Nc1ccccc1` gave TDP1 block 8.1%, VP16 counter inconclusive, RORg inh 17.0%, DT40 TDP1 no CPT inconclusive and TDP1 cell CPT inconclusive.
Screening Cc1ccc(Cl)cc1N1CCN(C(=O)C2CCC(=O)N(C3CCCCCC3)C2)CC1 (stereo not given) returned TDP1 block 3.0%, VP16 counter inconclusive, RORg inh -30.6%, DT40 TDP1 no CPT 2.91µM* and TDP1 cell CPT 6.51µM*.
Screening CCn1c(=O)c2sccc2n2c(CCCC(=O)N3CCN(c4cc(C)ccc4C)CC3)nnc12 returned TDP1 block 0.0%, DT40 TDP1 no CPT 6.51µM* and TDP1 cell CPT 6.51µM*.
`CCNC(=S)NNC(=O)c1cc(-c2ccc(OC)cc2)nc2ccccc12` gave TDP1 block 10.5%, VP16 counter 3.55µM*, RORg inh 1.41µM*, DT40 TDP1 no CPT 4.11µM* and TDP1 cell CPT 3.66µM*.
Screening C[C@@H]1CCC(=O)N(CC[C@H](Sc2ccc(Br)cc2)c2ccccc2)CC1 returned TDP1 block -7.2%, DT40 TDP1 no CPT 20µM* and TDP1 cell CPT 18.4µM*.
`CCOc1ccc(CSCCNC(=S)Nc2ccc(OC)cc2)cc1` gave VP16 counter 7.08µM*, RORg inh 2µM*, DT40 TDP1 no CPT 23.1µM* and TDP1 cell CPT inconclusive.
CCCCNc1c(-c2ccc(SC3CCCCC3)cc2)nc2cnccn12 was read as TDP1 block -0.8%, DT40 TDP1 no CPT inconclusive and TDP1 cell CPT 14.6µM*.
`CC(=O)Nc1ccc(SCC(=O)c2cc(C)n(Cc3cccs3)c2C)cc1` gave TDP1 block 2.0%, VP16 counter inconclusive, RORg inh -0.6%, DT40 TDP1 no CPT -23.4% and TDP1 cell CPT -15.8%.
COc1ccccc1NC(=O)c1c(C)cc(C)nc1SCC(=O)c1ccc(Cl)cc1 was read as TDP1 block -3.6%, DT40 TDP1 no CPT -24.7% and TDP1 cell CPT -26.5%.
Screening CCOC(=O)c1ccc(NC(=O)CCCn2c(=O)c3cccn3c3ccccc32)cc1 returned TDP1 block 2.6%, DT40 TDP1 no CPT inconclusive and TDP1 cell CPT inconclusive.

Screening data (PubChem)
